Sampled rows, rich in hits. Any-hit rate of the full collection: about 9.2%.
HPGD block: HPGD (human) dehydrogenase inhibition | P15428 | purified HPGD, NADH fluorescence kinetic, PGE2 substrate | Potency, µM, for inactives: at the highest dose activity change, negative = inhibition, most hits filed as inhibitors | 150,000 tested, 4.3% active | AID 894; further: on the % scale 0 is the no-effect control and ±100 the full control effect
Target sequence (P15428 whole entry, looked up): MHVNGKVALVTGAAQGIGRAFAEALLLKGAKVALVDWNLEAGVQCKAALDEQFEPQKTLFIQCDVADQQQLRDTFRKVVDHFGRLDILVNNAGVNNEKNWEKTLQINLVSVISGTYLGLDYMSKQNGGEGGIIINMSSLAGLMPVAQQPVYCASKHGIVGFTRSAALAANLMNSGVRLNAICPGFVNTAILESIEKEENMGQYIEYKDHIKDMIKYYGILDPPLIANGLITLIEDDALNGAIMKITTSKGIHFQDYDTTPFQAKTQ
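NADH formation kinetics: reaction with 30 uM PGE2 and 1 mM NAD+ (final), 20 nM enzyme, Tris-HCl pH 8 with Tween 20, after 15 min compound preincubation at room temperature. Fluorescence change, last versus first of five reads.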
HTT aggregate: mutant huntingtin aggregation inhibition; AID 1688; PC12 HttQ103-GFP aggregates, Acumen cytometry, 40 h; 220,000 tested, 1.1% active; Potency, µM (top dose mostly 46.1 µM), for the others: top-dose activity change, negative = inhibition, hits mostly inhibitors; active means well fitted curve in the direction sought with a large enough effect; inconclusive means small, poorly fitted or top-dose-only effect, or another doubt; inactive means no such curve, though single readings can be large; an effect the other way counts as inactive or inconclusive; further: on the % scale 0 is the no-effect control and ±100 the full control effect; nearly all actives have a fitted effect of over 60% in size
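Aggregate formation scored by laser-scanning cytometer (488 excitation, 500–530 emission) in lysed PC12 cells expressing Q103-GFP after 100 nM tebufenozide induction; library tested in dose series, with ATPLite reagent added in the multiplex.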
KDM4E inh: JMJD2E (human) inhibition | B2RXH2 | 230,000 tested, 1.6% active | AID 2147 | Potency, µM (series often up to 57.1 µM), for the others: at the highest dose activity change, negative = inhibition, most hits filed as inhibitors | JMJD2E catalytic domain, FDH-coupled NADH fluorescence (FDH is formaldehyde dehydrogenase);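 further: 0% = wells with enzyme and -100% = buffer wells without enzyme; nearly all actives have a fitted effect of over 50% in size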
Target sequence (B2RXH2 1-337 limits assumed): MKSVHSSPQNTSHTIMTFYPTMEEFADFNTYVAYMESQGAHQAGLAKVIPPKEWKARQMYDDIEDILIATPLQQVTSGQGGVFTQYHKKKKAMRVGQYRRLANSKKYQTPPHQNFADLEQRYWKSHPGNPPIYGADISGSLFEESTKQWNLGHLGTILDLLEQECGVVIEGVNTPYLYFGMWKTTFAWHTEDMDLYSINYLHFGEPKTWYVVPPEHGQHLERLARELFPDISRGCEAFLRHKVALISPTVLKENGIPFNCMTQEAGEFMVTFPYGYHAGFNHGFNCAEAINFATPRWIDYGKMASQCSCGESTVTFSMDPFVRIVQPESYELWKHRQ
Lamin A splicing: changes lamin A minigene splicing in HeLa cells | HeLa LMNA splicing GFP/RFP minigene ratio, 48 h | Potency, µM (doses to about 46.1 µM), for the others: top-dose ratio change, negative = inhibition, most hits filed as inhibitors | 200,000 tested, 0.01% active; active means well fitted inhibition curve with a large enough effect in the signal ratio, with a control signal flat, not every such curve was filed as active; inconclusive means small, poorly fitted or top-dose-only effect, or effect the other way, or a change in a side signal; the % refers to the signal ratio; further: on the % scale 0 is the no-effect control and ±100 the full control effect
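S3 HeLa cells stably expressing lamin A-EGFP splicing minigene plus DsRed2, 600 cells/well, 48 h compound exposure at 37C. Laser-scanning cytometry; analysed as GFP (500-530 nm)/RFP (575-640 nm) total intensity ratio; 0.5% DMSO vehicle.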
HTT ATP protect: cytoprotection in Huntington HTT-Q103 PC12 cell model; PC12 HTT-Q103 induced, cytoprotection, ATP luminescence, 40 h; Potency, µM (titrated, usually from 56.4 µM), for inactives: cytoprotection (ATP increase), most hits filed as activators; 230,000 tested, 0.14% active; active means well fitted curve in the direction sought with a large enough effect; inconclusive means small, poorly fitted or top-dose-only effect, or another doubt; inactive means no such curve, though single readings can be large; an effect the other way counts as inactive or inconclusive; further: % of control where 0% means no effect; nearly all actives have a fitted effect of over 45% in size
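Huntington model: PC12 line, ecdysone-inducible HTTQ103 exon1–GFP, tebufenozide 100 nM. Test articles in a dose series. Endpoint luminescence from cellular ATP.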
ALDH1A1 block: blocks purified human ALDH1A1 activity. P00352. Purified ALDH1A1, NADH fluorescence, propionaldehyde substrate. Potency, µM (series often up to 75.3 µM), inactives show at the highest dose activity, negative = inhibition, most hits filed as inhibitors. 220,000 tested, 7.3% active. AID 1030;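 further: plate controls were no enzyme wells and a reference inhibitor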
Starred values were filed as active, the others as inactive; ? = inconclusive; / = no result shown; ! = not confirmed by another sample; [ ] = another dose, or the depositor's remark. Unless noted, the call rests on the fitted dose curve; in most records, active means well fitted inhibition curve with a large enough effect (not every such curve was filed as active); inconclusive means small, poorly fitted or top-dose-only effect, or another doubt; inactive means no such curve, though single readings can be large or run the other way. Potency means the concentration at half of the fitted maximal effect.

SMILES | HPGD block | HTT aggregate | KDM4E inh | Lamin A splicing | HTT ATP protect | ALDH1A1 block
CCCCC/C=C\C/C=C\C/C=C\CCCCCCC(=O)NC(C)C(=O)O (stereo not given) | -5.4% | / | 2.7% | / | -15.6% | -5.5%
O=c1oc(Nc2ccccc2F)nc2ccccc12 | / | ? | 4.0% | 4.2% | -56.3% | 20µM*
O=S(=O)(NCCc1csc2nc(-c3ccccc3)nn12)c1ccc(Oc2ccccc2)cc1 | / | / | / | 26.8%[46 µM] | / | /
CCN1CCN(C(=O)CSc2cc(=O)n(CC)c3ccccc23)CC1 | ? | ? | -5.8% | ? | -0.2% | 6.0%
CCOc1ccc(CNS(=O)(=O)c2ccc3c(c2)CC(C)N3C(C)=O)cc1OC (stereo not given) | / | / | / | -20.9%[46 µM] | / | /
Cc1ccc(NC(=S)Nc2cccc3cnccc23)c(C)c1 | / | -20.2% | ? | ? | -26.0% | 17.8µM*
Cc1nn(C)c(Cl)c1NC(=O)OCc1ccc(Cl)cc1Cl | -20.5% | 7.94µM* | 3.6% | 1.2% | -15.4% | 8.1%
Cc1cc(C)cc(C(=O)/C=C2\NC(=O)CS2)c1 | ? | 8.2% | -25.8% | 6.1% | -17.0%[10 µM] | -2.8%
CC1Cc2ccccc2N1c1ncnc(N)c1[N+](=O)[O-] (stereo not given) | / | 0.891µM* | 1.3% | ? | ? | ?
COc1ccc(C2CC(=O)c3c(C)nc(N4CCN(Cc5ccccc5)CC4)nc3C2)cc1OC (stereo not given) | -16.4% | ? | -17.0% | ? | 3.3%[0.074 µM] | 25.1µM*
c1ccc(-c2nnc(OCC3CCCO3)c3ccccc23)cc1 (stereo not given) | / | 25.4% | 3.2% | -4.4%[46 µM] | ? | -9.5%
Cc1cc2c(c(=O)n1CC1CCCO1)C(c1ccc3c(c1)OCO3)C(C#N)=C(N)O2 (stereo not given) | -16.1% | 16.5% | -1.9% | -1.4% | -27.5% | 11.2µM*
C[C@@H](C(=O)NCc1ccccn1)[C@H]1C[C@]1(C)[C@H](NC(=O)OCc1ccccc1)c1ccccc1 | -26.1% | -18.6% | -0.9% | -13.5% | -3.9% | 31.6µM*!
S=C1NCN2CCN(CC2)CNC(=S)C(=S)NCN2CCN(CC2)CNC1=S | -17.6% | / | / | / | -4.0%[10 µM] | ?
Cc1c(N=C2NN=C(c3c[nH]c4ccccc34)CS2)c(=O)n(-c2ccccc2)n1C | / | 11.4%[9.22 µM] | ? | ? | 10.8%[10 µM] | ?
CC(C)c1nc(N2CCN(C(=O)c3ccccc3)CC2)c(C#N)c2c1COC(C)(C)C2 | ? | 14.1µM* | ? | -2.2% | -13.3% | ?
CS(=O)(=O)Nc1ccc(C(=O)N2CCCCC2)cc1 | 14.1µM* | -5.2% | 5.8% | -15.8% | 0.8%[10 µM] | ?
O=C(CSc1ccccn1)c1ccc(F)cc1 | 25.1µM* | 9.5% | -5.3% | 10.1% | -5.8% | ?
NC(=S)N/N=C/c1ccc(-c2cccc([N+](=O)[O-])c2)o1 | 15.8µM* | -2.9% | 2.3% | ? | / | ?
Cc1ccc(-c2cc(-c3ccccc3)[nH]c(=S)c2C#N)cc1 | -10.5% | 17.7% | 12.5% | -3.7% | 33.9%[10 µM] | ?
Cc1cc(OCc2ccc(C(=O)n3cccn3)o2)ccc1Cl | 31.6µM* | -19.7% | ? | -3.3% | -9.0%[10 µM] | -0.3%
O=C(NCc1ccco1)c1ccc2c(c1)N(Cc1cccc(Cl)c1)C(=O)c1ccccc1S2=O (stereo not given) | / | / | / | -7.1%[46 µM] | / | /
COc1ccccc1Cn1nnc2c(=O)[nH]c(C3CCN(C(=O)c4ccc(C)cc4)CC3)nc21 | ? | 6.6% | -2.3% | 25.5% | 1.0% | 1.0%
COc1ccc(OC2C=CC(c3ccccc3)OC2CO)cc1 (stereo not given) | / | / | / | / | -12.2%[10 µM] | 10.4%[13.5 µM]
CC1(C)CC(=S)Nc2ccccc2S1 | 15.8µM* | 16.2% | -5.3% | -1.4% | 15.1%[10 µM] | 10µM*
SMILES | HPGD block | HTT aggregate | KDM4E inh | Lamin A splicing | HTT ATP protect | ALDH1A1 block
CCOC(=O)CN1C(=O)N[C@@H](c2cccc(C(F)(F)F)c2)[C@@H](C(=O)OC)[C@H]1C | 2.8% | / | 12.1%[11.4 µM] | -13.7%[9.22 µM] | ? | 3.1%[13.5 µM]
C#CC(N)CCC(=O)O (stereo not given) | -6.5% | / | 4.2% | ? | / | 11.9%
O=C(COC(=O)C12CC3CC(CC(C3)C1)C2)Nc1ccc([N+](=O)[O-])cc1Br | -17.3% | -9.5% | 5.4% | 0.5% | 3.5%[10 µM] | -8.1%
Cc1ccc(CN2CCN(CCCc3ccccc3)CC2CCO)cc1 (stereo not given) | / | 5.8% | 8.4% | -22.7%[46 µM] | -43.5% | 28.2µM*
Cc1ccc(S(=O)(=O)N2c3ccc(S(N)(=O)=O)cc3CC2C)cc1 (stereo not given) | -5.9% | 4.9% | 7.0% | 3.0% | -5.5%[0.074 µM] | 25.1µM*
CCCCOc1ccc(C(=O)C(CN2CCOCC2)c2ccccc2)cc1 (stereo not given) | -2.9% | 36.1%[9.22 µM] | -4.0% | ? | / | 4.1%
COc1ccc(OC)c(C(=O)CSc2nnc(Cc3cccs3)n2C)c1 | -20.9% | -18.9%[9.22 µM] | ? | 10.4% | -3.6% | 22.4µM*
COc1ccc(NC(=O)N2CCC3(CC2)CCN(S(=O)(=O)c2ccccc2)CC3)cc1 | -1.6% | / | / | / | 25.9% | 2.3%
Cc1ccc(N2C(=O)CN(Cc3sccc3C)C2=S)cc1C | 3.16µM* | ? | 4.6% | ? | 1.3%[10 µM] | ?
O=C(NC1CCCCCCC1)C1CCN(c2nc3ccccc3o2)CC1 | -14.7% | ? | -16.5% | ? | 3.6%[10 µM] | -5.4%
Cc1nnc(N/N=C\c2ccc(-c3ccccc3[N+](=O)[O-])o2)n1N | -16.6% | 5.7% | 2.4% | -3.6% | 1.8%[10 µM] | 20µM*
CCOC(=O)C1=C(CN2CCN(c3ccc(C)cc3C)CC2)NC(=O)NC1c1ccc(OC)cc1 (stereo not given) | / | / | / | -17.6%[46 µM] | / | /
CCOC(=O)c1c(NC(=S)Nc2ccc(Cl)cc2)sc(C)c1C | -5.8% | 2.6% | 3.9% | -0.7% | 8.8% | -3.9%
NNc1nc2cccnc2n(CCNc2ncc(C(F)(F)F)cc2Cl)c1=O | / | -1.5% | ? | 19.6%[46 µM] | -62.5% | 1.58µM*
CCS(=O)CCSc1nc2ccccc2s1 (stereo not given) | 15.8µM* | -15.6% | 6.0% | 5.3% | -10.4% | ?
COc1ccc(-c2cc(C(=O)N3CCCCC3)no2)cc1OC | 14.1µM* | -10.7% | 2.5% | 1.9% | -21.0% | -8.8%
O=C(c1c[nH]c(C(=O)C(Cl)(Cl)Cl)c1)c1ccc(F)cc1Cl | / | 16.6% | 5.3% | ? | 4.2%[10 µM] | 1µM*
O=C(CCc1ccccc1)Nc1ccc(S(=O)(=O)N2CCCC2)cc1 | / | 4.1%[9.22 µM] | -10.9% | / | -17.5%[10 µM] | 12.6µM*
CNC(=O)c1cc2c(s1)CCCCCC2 | -9.8% | -16.5% | -9.2% | -12.7% | -18.5%[0.074 µM] | ?
NNC(=O)c1cccc(COc2cccc(Br)c2)c1 | -7.8% | -29.9% | 11.2% | -13.0% | -27.3% | 3.16µM*
COc1ccc2[nH]c(C)c(CCN(Cc3cccs3)C(=S)Nc3ccccc3)c2c1 | -7.3% | ? | -7.6% | ? | 1.4%[10 µM] | ?
O=C(NCCc1ccccn1)c1cccc(S(=O)(=O)N2CCCCCC2)c1 | -3.8% | 1.2% | 1.8% | 1.6% | -13.2% | -6.3%
Cc1cccc(-c2noc(-c3ccoc3C)n2)c1 | / | 20.1% | 2.9% | 0.3%[46 µM] | 6.9% | -0.1%
